Measured values from PubChem BioAssay (Tox21).
Results filed as inconclusive are left out. Calls of active or inactive are those of the source. Unless noted, calls follow the shape of the dose curve; as a rule, active = well fitted curve in the direction sought with a large enough effect in the repeat runs; inconclusive = weak or mixed curves; inactive = no such curve, though single readings can be large; an effect the other way counts as inactive or inconclusive.

Legend:
[1] = target: Thyrotropin receptor (Homo sapiens) (UniProt P16473); experiment: qHTS assay to identify small molecule agonists of the thyroid stimulating hormone receptor (TSHR) signaling pathway (AID 1224843; calls by dose curve; also: nearly all actives have a fitted effect of over 45% in size)
Summary of the method: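 Using 15 concentrations per compound in triplicate, cAMP production was monitored in TSHR-HEK293 cells after 30 min compound incubation at RT; HTRF reagents followed, with fluorescence intensity recorded after 1 h.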

[2] = qHTS assay to identify small molecule agonists of H2AX (AID 1224845; active = well fitted activation curve with a large enough effect in the signal ratio in the repeat runs, not every such curve was filed as active; the % refers to the signal ratio)
Summary of the method: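 Wild-type CHO-K1 cells plated overnight, then exposed 3 hr at 37C to compounds at 15 concentrations (0.76% DMSO). Lysed, then HTRF anti-pH2AX(S139)-cryptate/anti-H2AX-d2 detection after 24 hr at room temperature; emissions 665 and 620 nm.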

[3] = qHTS assay to identify small molecule agonists of H2AX - cell viability counter screen (AID 1224847; calls by dose curve; also: top concentration of the series differs between compounds; nearly all actives have a fitted effect of over 30% in size)
Summary of the method: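 Wild-type CHO-K1 cells (10% FBS medium) were plated overnight at 37C, exposed to compounds at 15 concentrations for 3 hr at 37C (0.76% DMSO final), and viability was read as CellTiter-Glo luminescence after 30 min at room temperature.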

[4] = qHTS assay to identify small molecule antagonists of the estrogen related receptor (ERR) signaling pathway from Tox21 library (AID 1224848); also: nearly all actives have a fitted effect of over 50% in size
Summary of the method: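 Tox21 10K compounds in DMSO tested for ERR pathway antagonism in NTP's ERR cell line; 18 h, 37 C exposure; ONE-Glo luminescence.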

[5] = qHTS assay to identify small molecule agonists of the estrogen related receptor (ERR) signaling pathway from Tox21 library (AID 1224849; calls by dose curve; also: nearly all actives have a fitted effect of over 15% in size); conditions: ERR reporter cell line, ONE-Glo luciferase, 18 h; at 92.4 µM (top of the series) unless noted
Summary of the method: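 Cells carrying the ERR reporter were plated and allowed to settle for 6 h, exposed to library compounds for 18 h at 37 C, then lysed with ONE-Glo and luminescence measured.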

[6] = qHTS RealTime-Glo MT Cell Viability Assay in HepG2 cells - 24 hour (AID 1224867); also: nearly all actives have a fitted effect of over 50% in size
Summary of the method: (§1)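 Luminescence read-out: viable HepG2 cells reduce a prosubstrate to a NanoLuc substrate, giving a signal proportional to live cell number. Reads taken at 0, 8, 16, 24, 32 and 40 h of compound exposure at 37 C.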

[7] = qHTS RealTime-Glo MT Cell Viability Assay in HEK293 cells - 32 hour (AID 1224868); also: top concentration of the series differs between compounds; nearly all actives have a fitted effect of over 50% in size
Summary of the method: (§2)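 Nonlytic real-time viability readout: viable cells convert prosubstrate to NanoLuc substrate, giving luminescence proportional to live cell number. HEK293, 600 cells/well, compound added after 5 h, continuous culture at 37 C.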

[8] = A CellTox Green Cytotoxicity Assay to monitor cytotoxicity in HEK293 cells - 0 hour (AID 1224869); also: nearly all actives have a fitted effect of over 50% in size
Summary of the method: (§3)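 Cells (HEK293, 600/well) and dye reagent are dispensed together. After 5 h at 37 C, 23 nL compound is pinned in. Plates stay at 37 C for 40 h with fluorescence read at 0h, 8h, 16h, 24h, 32h and 40h.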

[9] = A CellTox Green Cytotoxicity Assay to monitor cytotoxicity in HEK293 cells - 40 hour (AID 1224871); also: nearly all actives have a fitted effect of over 45% in size
Summary of the method: as §3

[10] = qHTS RealTime-Glo MT Cell Viability Assay in HepG2 cells - 8 hour (AID 1224873); also: nearly all actives have a fitted effect of over 55% in size
Summary of the method: (§4)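 HepG2 cells mixed with RealTime-Glo MT reagents (NanoLuc plus cell-permeant prosubstrate) were seeded at 600 cells/well, incubated 5 h at 37 C/5% CO2, then pinned with compounds in DMSO; nonlytic luminescence tracked viability during 40 h treatment.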

[11] = qHTS RealTime-Glo MT Cell Viability Assay in HEK293 cells - 40 hour (AID 1224874); conditions: RealTime-Glo luminescence; max response: active compounds read low; also: nearly all actives have a fitted effect of over 50% in size
Summary of the method: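 Real-time viability in HEK293: signal arises when living cells convert a prosubstrate for NanoLuc in the medium, so luminescence tracks viable cell number. Compound (23 nL, DMSO) added 5 h post-seeding; kinetic reads at 0–40 h, 37 C.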

[12] = A CellTox Green Cytotoxicity Assay to monitor cytotoxicity in HEK293 cells - 24 hour (AID 1224875); also: nearly all actives have a fitted effect of over 45% in size
Summary of the method: as §3

[13] = qHTS RealTime-Glo MT Cell Viability Assay in HepG2 cells - 32 hour (AID 1224877); also: nearly all actives have a fitted effect of over 55% in size
Summary of the method: as §1

[14] = A CellTox Green Cytotoxicity Assay to monitor cytotoxicity in HepG2 cells - 24 hour (AID 1224878); also: nearly all actives have a fitted effect of over 45% in size
Summary of the method: (§5)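 Cells and non-lytic dye reagent are dispensed together (600 HepG2 cells/well) and incubated 5 h before DMSO compound transfer. Kinetic fluorescence is then recorded in the same wells during 40 h at 37 C.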

[15] = A CellTox Green Cytotoxicity Assay to monitor cytotoxicity in HepG2 cells - 40 hour (AID 1224879); also: nearly all actives have a fitted effect of over 40% in size
Summary of the method: as §5

[16] = qHTS RealTime-Glo MT Cell Viability Assay in HEK293 cells - 16 hour (AID 1224872)
Summary of the method: as §2

[17] = A CellTox Green Cytotoxicity Assay to monitor cytotoxicity in HepG2 cells - 16 hour (AID 1224876); also: nearly all actives have a fitted effect of over 45% in size
Summary of the method: as §5

[18] = qHTS assay to identify small molecule agonists of the hypoxia (HIF-1) signaling pathway - cell viability counter screen (AID 1224844; calls by dose curve; also: nearly all actives have a fitted effect of over 50% in size)
Summary of the method: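 Cytotoxicity was measured in parallel with the HRE-driven beta-lactamase readout: after 17 hrs of compound exposure at 37C, HRE-bla ME-180 cells received CellTiter-Glo and luminescence was recorded 30 min later.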

[19] = qHTS assay to identify small molecule agonists of the hypoxia (HIF-1) signaling pathway (AID 1224846; active = well fitted activation curve with a large enough effect in the signal ratio in the repeat runs, not every such curve was filed as active; the % refers to the signal ratio)
Summary of the method: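 Compounds from the Tox21 10K library, dissolved in DMSO, are tested for induction of a hypoxia response element–controlled beta-lactamase reporter in ME-180 cells. Exposure lasts 17 hrs at 37C after a 5 hr settling period, followed by CCF4-AM FRET substrate.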

[20] = qHTS RealTime-Glo MT Cell Viability Assay in HepG2 cells - 40 hour (AID 1224870); also: nearly all actives have a fitted effect of over 50% in size
Summary of the method: as §4
% is scaled to controls: 0 for no effect and ±100 for the full control effect.

Sequence of Thyrotropin receptor (Homo sapiens) (P16473 whole entry, looked up): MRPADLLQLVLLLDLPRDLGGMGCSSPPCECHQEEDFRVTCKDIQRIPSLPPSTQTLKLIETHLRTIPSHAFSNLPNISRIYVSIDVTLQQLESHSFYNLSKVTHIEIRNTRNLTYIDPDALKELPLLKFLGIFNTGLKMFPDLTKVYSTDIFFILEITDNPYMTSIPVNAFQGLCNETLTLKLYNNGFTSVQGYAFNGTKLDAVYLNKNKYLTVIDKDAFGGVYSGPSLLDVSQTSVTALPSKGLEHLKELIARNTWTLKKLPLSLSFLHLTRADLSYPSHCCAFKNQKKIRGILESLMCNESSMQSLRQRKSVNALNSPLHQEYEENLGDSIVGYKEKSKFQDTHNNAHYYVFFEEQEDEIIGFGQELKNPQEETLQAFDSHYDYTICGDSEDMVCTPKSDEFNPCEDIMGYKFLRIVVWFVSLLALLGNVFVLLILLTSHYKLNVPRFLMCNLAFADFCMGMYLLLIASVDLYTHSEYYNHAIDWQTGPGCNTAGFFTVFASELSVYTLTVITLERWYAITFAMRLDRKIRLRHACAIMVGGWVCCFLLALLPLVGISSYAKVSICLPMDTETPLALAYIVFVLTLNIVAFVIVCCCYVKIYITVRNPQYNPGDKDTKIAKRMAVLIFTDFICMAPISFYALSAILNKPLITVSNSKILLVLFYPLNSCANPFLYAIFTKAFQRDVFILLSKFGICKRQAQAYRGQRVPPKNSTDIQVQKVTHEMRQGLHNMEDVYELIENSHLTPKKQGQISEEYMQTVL

COc1ccc(C2CNC(=O)C2)cc1OC1CCCC1 (stereo not drawn)
inactive: Potency [1] | outcome [2] | Potency [3] | Potency [4] | activity change, positive = activation [5] -4.57% [at 42.5 µM] | outcome [6] | Potency [7] | outcome [8] | Potency [9] | outcome [10] | max response [11] -17.5% | outcome [12] | outcome [13] | outcome [14] | Potency [15]

Cc1cc2cc3c(C)cc(=O)oc3c(C)c2o1
inactive: Potency [1] | Potency [3] | activity change, positive = activation [5] 7.29% [at 42.5 µM] | outcome [6] | Potency [7] | outcome [8] | Potency [9] | Potency [16] | outcome [10] | max response [11] -18.2% | outcome [12] | outcome [17] | outcome [13] | outcome [14] | Potency [15]

ClCCCl
inactive: outcome [18] | outcome [2] | outcome [19] | Potency [3] | Potency [4] | activity change, positive = activation [5] 12.2% | outcome [6] | Potency [7] | outcome [8] | outcome [20] | Potency [9] | Potency [16] | outcome [10] | max response [11] -0.252% | outcome [12] | outcome [17] | outcome [13] | outcome [14] | Potency [15]

CCN1CCc2nc(N)oc2CC1
inactive: Potency [1] | outcome [2] | Potency [3] | outcome [6] | Potency [7] | outcome [8] | outcome [20] | Potency [9] | Potency [16] | outcome [10] | max response [11] 0.505% | outcome [12] | outcome [17] | outcome [13] | outcome [14] | Potency [15]

COCCOC(=O)C1=C(C)NC(C)=C(C(=O)OC(C)C)C1c1cccc([N+](=O)[O-])c1 (stereo not drawn)
inactive: Potency [1] | outcome [2] | outcome [19] | Potency [3] | outcome [8] | Potency [9] | outcome [12] | outcome [17] | outcome [14] | Potency [15]

COc1nccnc1NS(=O)(=O)c1ccc(N)cc1
inactive: Potency [1] | outcome [2] | outcome [19] | Potency [3] | activity change, positive = activation [5] -1.96% [at 42.5 µM] | outcome [6] | Potency [7] | outcome [8] | outcome [20] | Potency [9] | Potency [16] | outcome [10] | max response [11] 2.98% | outcome [12] | outcome [17] | outcome [13] | outcome [14] | Potency [15]

O=P(O)(O)OP(=O)(O)O
inactive: Potency [1] | outcome [2] | Potency [3] | outcome [6] | outcome [8] | outcome [20] | Potency [9] | Potency [16] | outcome [10] | max response [11] 2.82% | outcome [12] | outcome [17] | Potency [15]

COC(=O)CCCCCCCC(=O)OC
inactive: Potency [1] | outcome [2] | outcome [19] | Potency [3] | Potency [4] | activity change, positive = activation [5] 1.98% | outcome [6] | outcome [8] | outcome [20] | Potency [9] | Potency [16] | outcome [10] | max response [11] 11.9% | outcome [12] | outcome [17] | outcome [13] | Potency [15]
